Source: the supplement of paper PMC11732987, “Enantioselective OTUD7B fragment discovery through chemoproteomics screening and high-throughput optimisation” (Communications Chemistry, 2025)

Experiments:
Test in all cases: log2 ratio of Biotin-Ahx-Ub-VS probe labelling (fragment/DMSO); higher = less target engagement (more negative = stronger competition), active = hit call of the paper (q ≤ 0.05, log2 ratio ≤ -1)
Details in all cases: compound concentration: 200 uM; treatment time: 3 h
[1] = biological target: USP34 (UniProt Q70CQ2)
Chain of USP34 (Q70CQ2 whole entry, the tested form may be a part): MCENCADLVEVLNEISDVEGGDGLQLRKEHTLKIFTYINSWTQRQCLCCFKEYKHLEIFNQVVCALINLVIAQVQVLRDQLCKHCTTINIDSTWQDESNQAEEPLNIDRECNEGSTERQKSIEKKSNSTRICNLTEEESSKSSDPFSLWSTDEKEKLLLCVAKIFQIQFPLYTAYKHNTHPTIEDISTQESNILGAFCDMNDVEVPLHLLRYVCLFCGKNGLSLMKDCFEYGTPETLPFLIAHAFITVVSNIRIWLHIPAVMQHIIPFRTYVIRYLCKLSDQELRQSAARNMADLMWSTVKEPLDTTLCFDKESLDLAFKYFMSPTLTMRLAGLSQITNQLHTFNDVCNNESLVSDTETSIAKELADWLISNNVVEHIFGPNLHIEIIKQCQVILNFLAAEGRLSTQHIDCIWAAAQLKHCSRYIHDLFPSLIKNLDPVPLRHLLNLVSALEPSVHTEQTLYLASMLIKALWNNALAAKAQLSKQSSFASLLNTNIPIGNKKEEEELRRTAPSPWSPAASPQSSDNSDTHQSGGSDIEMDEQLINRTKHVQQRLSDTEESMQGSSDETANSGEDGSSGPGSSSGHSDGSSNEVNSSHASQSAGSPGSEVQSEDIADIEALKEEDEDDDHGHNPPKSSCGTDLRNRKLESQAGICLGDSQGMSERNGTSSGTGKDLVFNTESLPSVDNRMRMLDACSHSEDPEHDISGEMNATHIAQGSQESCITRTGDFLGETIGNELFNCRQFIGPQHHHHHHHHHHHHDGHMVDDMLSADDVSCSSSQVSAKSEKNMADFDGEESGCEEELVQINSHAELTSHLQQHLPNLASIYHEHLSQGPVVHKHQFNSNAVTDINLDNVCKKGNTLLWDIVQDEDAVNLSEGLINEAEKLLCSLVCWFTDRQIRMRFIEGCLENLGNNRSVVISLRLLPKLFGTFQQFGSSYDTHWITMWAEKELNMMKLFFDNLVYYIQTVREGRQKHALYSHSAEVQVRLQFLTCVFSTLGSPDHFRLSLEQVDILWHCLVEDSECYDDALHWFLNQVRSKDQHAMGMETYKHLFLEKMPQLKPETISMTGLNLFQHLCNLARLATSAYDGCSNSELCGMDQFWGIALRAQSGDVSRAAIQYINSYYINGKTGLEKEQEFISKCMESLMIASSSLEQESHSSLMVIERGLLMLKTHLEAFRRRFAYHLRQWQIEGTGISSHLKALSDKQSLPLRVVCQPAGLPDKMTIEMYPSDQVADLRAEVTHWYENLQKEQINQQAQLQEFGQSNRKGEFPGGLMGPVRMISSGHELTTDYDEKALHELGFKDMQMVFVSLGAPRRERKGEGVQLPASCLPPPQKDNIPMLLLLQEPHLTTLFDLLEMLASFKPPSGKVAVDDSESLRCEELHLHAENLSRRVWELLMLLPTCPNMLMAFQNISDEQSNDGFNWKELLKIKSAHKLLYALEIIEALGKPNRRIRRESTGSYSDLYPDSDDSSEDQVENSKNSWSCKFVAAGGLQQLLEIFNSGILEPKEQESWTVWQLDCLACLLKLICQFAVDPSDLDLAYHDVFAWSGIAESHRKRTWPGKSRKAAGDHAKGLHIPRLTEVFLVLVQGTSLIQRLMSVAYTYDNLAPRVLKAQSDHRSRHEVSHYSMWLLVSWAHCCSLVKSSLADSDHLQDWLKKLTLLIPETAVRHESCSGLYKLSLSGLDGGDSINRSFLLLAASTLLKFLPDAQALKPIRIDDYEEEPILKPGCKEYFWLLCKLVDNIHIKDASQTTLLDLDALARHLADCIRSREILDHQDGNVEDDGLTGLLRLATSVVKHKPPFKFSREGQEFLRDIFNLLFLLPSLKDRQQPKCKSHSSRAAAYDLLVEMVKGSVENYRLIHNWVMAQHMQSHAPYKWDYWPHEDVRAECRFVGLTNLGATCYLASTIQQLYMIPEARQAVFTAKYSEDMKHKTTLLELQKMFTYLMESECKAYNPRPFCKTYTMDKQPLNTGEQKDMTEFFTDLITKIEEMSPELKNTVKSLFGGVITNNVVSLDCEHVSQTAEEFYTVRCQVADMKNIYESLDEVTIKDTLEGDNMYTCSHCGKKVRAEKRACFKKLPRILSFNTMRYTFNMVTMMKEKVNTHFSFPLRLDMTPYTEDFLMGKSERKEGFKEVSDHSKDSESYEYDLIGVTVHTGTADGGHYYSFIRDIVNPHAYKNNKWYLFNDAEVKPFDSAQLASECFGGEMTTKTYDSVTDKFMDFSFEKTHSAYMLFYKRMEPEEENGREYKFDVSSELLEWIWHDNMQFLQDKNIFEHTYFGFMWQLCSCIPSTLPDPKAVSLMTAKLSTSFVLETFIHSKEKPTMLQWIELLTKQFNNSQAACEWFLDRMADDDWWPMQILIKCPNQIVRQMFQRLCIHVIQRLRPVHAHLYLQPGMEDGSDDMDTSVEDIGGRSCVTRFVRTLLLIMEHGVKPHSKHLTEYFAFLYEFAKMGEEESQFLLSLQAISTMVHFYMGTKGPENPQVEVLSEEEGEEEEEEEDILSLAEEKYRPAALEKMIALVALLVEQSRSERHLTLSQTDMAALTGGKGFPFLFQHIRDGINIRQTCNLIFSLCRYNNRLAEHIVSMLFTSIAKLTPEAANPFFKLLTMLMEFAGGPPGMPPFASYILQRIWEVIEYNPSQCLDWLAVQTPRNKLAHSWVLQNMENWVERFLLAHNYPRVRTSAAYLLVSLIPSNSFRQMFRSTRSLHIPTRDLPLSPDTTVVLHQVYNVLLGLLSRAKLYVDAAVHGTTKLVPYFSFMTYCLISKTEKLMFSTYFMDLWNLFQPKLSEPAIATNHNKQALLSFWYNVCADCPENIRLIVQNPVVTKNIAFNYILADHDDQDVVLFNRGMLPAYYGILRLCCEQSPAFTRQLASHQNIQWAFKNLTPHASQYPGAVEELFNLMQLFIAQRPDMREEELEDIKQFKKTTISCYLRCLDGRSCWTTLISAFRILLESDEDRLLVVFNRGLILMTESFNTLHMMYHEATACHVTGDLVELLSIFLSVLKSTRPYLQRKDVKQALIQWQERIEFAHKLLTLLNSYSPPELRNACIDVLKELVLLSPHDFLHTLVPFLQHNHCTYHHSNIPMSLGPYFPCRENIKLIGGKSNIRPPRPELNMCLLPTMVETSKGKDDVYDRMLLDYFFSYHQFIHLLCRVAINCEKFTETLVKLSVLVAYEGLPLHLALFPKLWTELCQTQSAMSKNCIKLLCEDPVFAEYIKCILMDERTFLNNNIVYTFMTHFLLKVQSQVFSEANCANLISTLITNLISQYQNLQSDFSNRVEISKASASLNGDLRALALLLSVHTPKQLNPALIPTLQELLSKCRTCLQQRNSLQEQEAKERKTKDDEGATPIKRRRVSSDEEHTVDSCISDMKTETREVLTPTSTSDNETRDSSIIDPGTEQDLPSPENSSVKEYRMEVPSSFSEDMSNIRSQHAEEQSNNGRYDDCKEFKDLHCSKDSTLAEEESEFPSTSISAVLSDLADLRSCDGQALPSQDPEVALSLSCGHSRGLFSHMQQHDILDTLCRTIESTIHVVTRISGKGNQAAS
Summary of the method: (§1)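 Average log2 ratios of fragment over vehicle were obtained by unpaired t-test from global-median-normalised Spectronaut label-free quantities. Proteins with ≥2 unique peptides were included. HEK293T lysate (495 µg per sample) was treated in triplicate with fragment at 200 µM or vehicle for 3 h, then with Biotin-Ahx-Ub-VS at 0.5 µM final for 1 h, and labelled DUBs were NeutrAvidin-enriched and run by diaPASEF LC-MS/MS.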

[2] = biological target: T1, USP36 (UniProt Q9P275)
T1 sequence (whole entry): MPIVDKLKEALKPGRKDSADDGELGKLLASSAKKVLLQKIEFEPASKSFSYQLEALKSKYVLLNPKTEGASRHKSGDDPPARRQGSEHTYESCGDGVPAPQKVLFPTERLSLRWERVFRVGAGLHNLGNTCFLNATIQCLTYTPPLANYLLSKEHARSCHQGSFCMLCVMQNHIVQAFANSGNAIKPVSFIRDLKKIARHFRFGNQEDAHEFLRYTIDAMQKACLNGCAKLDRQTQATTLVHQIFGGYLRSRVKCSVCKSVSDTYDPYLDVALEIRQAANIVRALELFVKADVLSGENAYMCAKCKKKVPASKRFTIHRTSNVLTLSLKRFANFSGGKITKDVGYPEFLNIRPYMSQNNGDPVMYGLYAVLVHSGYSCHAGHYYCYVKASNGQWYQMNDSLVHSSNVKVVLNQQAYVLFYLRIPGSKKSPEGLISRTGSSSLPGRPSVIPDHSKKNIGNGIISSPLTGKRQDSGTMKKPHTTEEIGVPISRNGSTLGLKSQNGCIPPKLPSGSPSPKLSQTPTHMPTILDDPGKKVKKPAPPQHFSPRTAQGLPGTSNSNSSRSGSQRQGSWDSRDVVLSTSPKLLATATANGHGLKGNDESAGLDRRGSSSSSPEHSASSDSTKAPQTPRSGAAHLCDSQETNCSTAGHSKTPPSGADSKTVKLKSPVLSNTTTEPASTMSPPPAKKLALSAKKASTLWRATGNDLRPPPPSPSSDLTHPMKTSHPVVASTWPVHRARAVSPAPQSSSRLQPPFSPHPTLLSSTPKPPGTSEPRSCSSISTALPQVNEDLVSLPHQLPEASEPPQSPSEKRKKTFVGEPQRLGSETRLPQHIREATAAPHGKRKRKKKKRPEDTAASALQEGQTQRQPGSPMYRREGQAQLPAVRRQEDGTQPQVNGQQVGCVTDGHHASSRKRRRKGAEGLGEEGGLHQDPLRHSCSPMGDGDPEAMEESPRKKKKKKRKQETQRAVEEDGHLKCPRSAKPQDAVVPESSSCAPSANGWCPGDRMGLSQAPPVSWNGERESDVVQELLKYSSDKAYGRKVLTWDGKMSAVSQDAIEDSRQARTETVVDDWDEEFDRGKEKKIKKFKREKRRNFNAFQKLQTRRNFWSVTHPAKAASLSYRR
Summary of the method: as §1

[3] = biological target: T2, USP38 (UniProt Q8NB14)
T2 sequence (whole entry): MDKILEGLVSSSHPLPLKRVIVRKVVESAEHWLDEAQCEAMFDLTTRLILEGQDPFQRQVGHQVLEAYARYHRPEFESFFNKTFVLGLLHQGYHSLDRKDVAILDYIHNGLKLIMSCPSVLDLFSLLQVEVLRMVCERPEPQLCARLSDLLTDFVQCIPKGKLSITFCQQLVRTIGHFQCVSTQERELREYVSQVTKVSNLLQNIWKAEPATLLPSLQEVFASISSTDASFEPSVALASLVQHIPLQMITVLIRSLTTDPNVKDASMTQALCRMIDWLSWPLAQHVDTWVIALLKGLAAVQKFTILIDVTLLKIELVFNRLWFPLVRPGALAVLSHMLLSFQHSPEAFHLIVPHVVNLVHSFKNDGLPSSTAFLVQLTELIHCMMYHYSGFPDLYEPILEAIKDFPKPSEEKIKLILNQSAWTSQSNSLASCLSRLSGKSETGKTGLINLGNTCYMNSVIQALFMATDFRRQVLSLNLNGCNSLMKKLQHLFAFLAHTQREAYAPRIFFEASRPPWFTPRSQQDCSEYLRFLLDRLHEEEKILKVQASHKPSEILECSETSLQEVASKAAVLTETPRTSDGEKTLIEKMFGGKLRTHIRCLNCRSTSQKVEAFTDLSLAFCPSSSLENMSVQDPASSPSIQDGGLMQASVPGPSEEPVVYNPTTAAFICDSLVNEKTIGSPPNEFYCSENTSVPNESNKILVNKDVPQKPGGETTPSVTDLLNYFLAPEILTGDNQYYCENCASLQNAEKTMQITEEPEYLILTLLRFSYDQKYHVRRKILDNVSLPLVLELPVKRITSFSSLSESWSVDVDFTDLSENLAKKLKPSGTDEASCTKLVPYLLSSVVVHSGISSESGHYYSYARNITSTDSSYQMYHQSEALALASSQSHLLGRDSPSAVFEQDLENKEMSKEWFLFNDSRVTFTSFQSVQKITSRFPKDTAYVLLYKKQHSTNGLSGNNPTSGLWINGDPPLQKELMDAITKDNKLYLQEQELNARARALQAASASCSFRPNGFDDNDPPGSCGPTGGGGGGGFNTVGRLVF
Summary of the method: as §1

[4] = biological target: T3, USP39 (UniProt Q53GS9)
T3 sequence (whole entry): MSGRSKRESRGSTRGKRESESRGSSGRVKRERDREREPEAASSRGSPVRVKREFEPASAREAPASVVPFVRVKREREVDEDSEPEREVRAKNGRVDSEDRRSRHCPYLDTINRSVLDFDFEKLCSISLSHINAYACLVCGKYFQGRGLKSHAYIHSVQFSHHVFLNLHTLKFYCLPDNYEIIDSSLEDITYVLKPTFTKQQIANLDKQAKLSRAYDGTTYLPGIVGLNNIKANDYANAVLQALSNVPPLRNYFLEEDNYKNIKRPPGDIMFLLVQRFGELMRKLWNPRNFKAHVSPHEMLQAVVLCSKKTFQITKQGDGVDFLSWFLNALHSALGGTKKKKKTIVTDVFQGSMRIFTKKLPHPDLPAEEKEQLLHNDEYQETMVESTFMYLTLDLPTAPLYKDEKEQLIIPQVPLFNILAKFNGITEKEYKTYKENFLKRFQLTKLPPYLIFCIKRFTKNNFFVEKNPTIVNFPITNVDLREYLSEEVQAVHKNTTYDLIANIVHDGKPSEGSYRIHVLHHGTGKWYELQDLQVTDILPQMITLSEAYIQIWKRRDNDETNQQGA
Summary of the method: as §1

[5] = biological target: T4, USP4 (UniProt Q13107)
T4 sequence (whole entry): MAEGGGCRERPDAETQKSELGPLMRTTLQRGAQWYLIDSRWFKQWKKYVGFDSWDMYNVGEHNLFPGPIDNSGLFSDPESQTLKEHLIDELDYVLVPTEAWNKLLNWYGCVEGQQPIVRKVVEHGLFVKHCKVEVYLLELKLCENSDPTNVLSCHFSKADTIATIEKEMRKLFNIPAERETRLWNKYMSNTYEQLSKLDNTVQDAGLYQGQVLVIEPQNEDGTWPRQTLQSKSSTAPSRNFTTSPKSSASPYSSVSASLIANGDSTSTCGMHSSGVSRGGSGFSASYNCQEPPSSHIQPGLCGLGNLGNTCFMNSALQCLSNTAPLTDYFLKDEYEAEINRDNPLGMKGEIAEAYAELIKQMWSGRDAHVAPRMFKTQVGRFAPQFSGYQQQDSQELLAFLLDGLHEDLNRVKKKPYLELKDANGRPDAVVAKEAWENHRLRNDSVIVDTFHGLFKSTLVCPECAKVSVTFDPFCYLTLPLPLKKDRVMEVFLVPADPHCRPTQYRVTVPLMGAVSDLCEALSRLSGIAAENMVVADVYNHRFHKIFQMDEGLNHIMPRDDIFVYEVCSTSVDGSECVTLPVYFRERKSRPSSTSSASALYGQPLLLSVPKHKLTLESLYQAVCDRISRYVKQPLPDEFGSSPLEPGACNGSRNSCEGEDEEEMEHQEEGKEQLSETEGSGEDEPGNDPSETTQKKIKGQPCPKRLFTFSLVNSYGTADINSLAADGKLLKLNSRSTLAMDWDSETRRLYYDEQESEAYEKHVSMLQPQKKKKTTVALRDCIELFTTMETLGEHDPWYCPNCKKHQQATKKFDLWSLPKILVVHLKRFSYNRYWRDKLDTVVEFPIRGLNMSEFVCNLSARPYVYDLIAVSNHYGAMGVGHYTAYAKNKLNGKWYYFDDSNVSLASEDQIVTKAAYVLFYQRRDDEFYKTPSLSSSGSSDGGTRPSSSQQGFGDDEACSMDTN
Summary of the method: as §1

Measured: log2 ratio of Biotin-Ahx-Ub-VS probe labelling

Cc1cccc(NC(=O)[C@@H]2CCCN2C(=O)CCl)n1
inactive: [1] 0.0425 | [2] -0.0946 | [3] -0.0719 | [4] 0.179 | [5] -0.0817
